Data as given in paper PMC6792352, “Limited Chemical Structural Diversity Found to Modulate Thyroid Hormone Receptor in the Tox21 Chemical Library” (Environmental Health Perspectives, 2019).
Counter-ions that a name gives are not always drawn.

What follows are compounds tested on thyroid hormone receptor (endogenous TRα and TRβ). Conditions: read-out: Average AC50 (uM) GH3-TRE-Antag, antagonist mode, 1 nM T3, no GH3 cytotoxicity hit.
Set-up: species or system GH3-TRE-Luc (rat pituitary); GH3-TRE-Luc luciferase reporter, antagonist mode against 1 nM T3, loss of signal, qHTS

Row | Structure (SMILES) | AC50 [µM]
1 | CCC(Cc1c(I)cc(I)c(N)c1I)C(=O)O (centres unmarked) [Iopanoic acid] | > 20
2 | CC(C)=CCC/C(C)=C/C=C/C(C)=C/C=C/C(C)=C/C=C/C=C(C)/C=C/C=C(C)/C=C/C=C(\C)CCC=C(C)C [Lycopene] | 31.7
3 | CNc1cc(OC)c(C(=O)N[C@@H]2CCN(Cc3ccccc3)[C@@H]2C)cc1Cl (racemic) [Nemonapride] | 36.4
4 | COC1=CC(=O)O[C@@H](/C=C/c2ccc3c(c2)OCO3)C1 [Methysticin] | 0.0476
5 | CCCCCOC(=O)COc1cc(N2C(=O)C3=C(CCCC3)C2=O)c(F)cc1Cl [Flumiclorac-pentyl] | 52.5
6 | CC(C)(C)c1ccc(CCC=O)cc1 [3-(4-tert-Butylphenyl)propanal] | 56.6
7 | C[C@]12CC[C@@H]3c4ccc(O)cc4CC[C@H]3[C@@H]1CC[C@H]2O [17alpha-Estradiol] | 27
8 | O=C(O)c1cccnc1Nc1cccc(C(F)(F)F)c1 [Niflumic acid] | 20.3
9 | c1ccc2sc(SN(C3CCCCC3)C3CCCCC3)nc2c1 [N,N-Dicyclohexyl-2-benzothiazolesulfenamide] | 33.2
10 | CCCCCCCCCCCCCCCC(=O)O[C@@H]1CC(C)=C(/C=C/C(C)=C/C=C/C(C)=C/C=C/C=C(C)/C=C/C=C(C)/C=C/C2=C(C)C[C@@H](OC(=O)CCCCCCCCCCCCCCC)CC2(C)C)C(C)(C)C1 [Physalien] | 39.2
11 | Cc1ccccc1CO[C@@H]1C[C@@]2(C(C)C)CC[C@]1(C)O2 (racemic) [Cinmethylin] | 38.4
12 | CCOc1ccc2nc3cc(N)ccc3c(N)c2c1 [Ethacridine lactate hydrate] | 40.1
13 | c1ccc(CN(Cc2ccccc2)Cc2ccccc2)cc1 [Tribenzylamine] | 90.8
14 | CC1CC(OC(=O)C(O)c2ccccc2)CC(C)(C)C1 (centres unmarked) [Cyclandelate] | 44.8
15 | CCCCC(CC)COC(=O)c1ccc(N(C)C)cc1 (centres unmarked) [2-Ethylhexyl 4-(dimethylamino)benzoate] | 47.2
16 | CC(=O)CC/C=C(\C)CC/C=C(\C)CC/C=C(\C)CCC=C(C)C [Teprenone] | 33.9
17 | CCOC(CN1CCN(CC(C)C(=O)c2ccccc2)CC1)c1ccccc1 (centres unmarked) [Eprazinone dihydrochloride] | 32.1
18 | CC(Cc1ccccc1)(NC(=O)CN)c1ccccc1 (centres unmarked) [Remacemide hydrochloride] | 21.8
19 | CC(C)=CC1C(C(=O)OC(C#N)c2cccc(Oc3ccccc3)c2)C1(C)C (centres unmarked) [Cyphenothrin] | 79.9

Row | Structure (SMILES) | AC50 [µM]
20 | CCCCCCCCCCCCCCCC(=O)OC[C@H](O)[C@H]1OC(=O)C(O)=C1O [Ascorbyl palmitate] | > 50
21 | OCC#CCO [2-Butyne-1,4-diol] | 58.8
22 | CC1=C2[C@H](/C=C(\C)C(=O)O)CC[C@@H](C)[C@H]2CC1 [Valerenic acid] | 57.5
23 | O=C1OC(OC(=O)c2cccnc2Nc2cccc(C(F)(F)F)c2)c2ccccc21 (centres unmarked) [Talniflumate] | 9.92
24 | CCCCNc1ccc(C(=O)OCCN(C)C)cc1 [Tetracaine hydrochloride] | 11.2
25 | CC[C@@]1(O)C(=O)OCc2c1cc1n(c2=O)Cc2cc3c(CN(C)C)c(O)ccc3nc2-1 [Topotecan hydrochloride] | 2.45
26 | CC(C)(c1ccc(O)cc1)c1ccc(O)cc1 [BPA, bisphenol A] | 66.6
27 | O=c1oc2c(O)c(O)cc3c(=O)oc4c(O)c(O)cc1c4c23 [Ellagic acid] | 12.9
28 | CCOC(=O)Oc1c(OC)cc(C(=O)O[C@@H]2C[C@@H]3CN4CCc5c([nH]c6cc(OC)ccc56)[C@H]4C[C@@H]3[C@H](C(=O)OC)[C@H]2OC)cc1OC [Syrosingopine] | 19
29 | C[C@]12CCC(=O)C=C1CC[C@@H]1[C@@H]2CC[C@@]2(C)[C@H]1CC[C@]2(O)C(=O)CO [Cortodoxone] | 21.8
30 | Cc1cccc(C)c1Nc1ncccc1C(=O)O [Metanixin] | 28.2
31 | CNCc1ccc(NC(=O)c2c[nH]c3c2C(=O)CCC3)cc1 [CP-409092] | 84.3
32 | COc1ccc(CN(CCN(C)C)c2ccccn2)cc1 [Pyrilamine maleate] | 32.2
33 | O=C(N[C@@H]1N=C(c2ccccc2F)c2cccc3c2N(CC3)C1=O)c1cc2ccccc2[nH]1 [N-[(3R)-1-(2-Fluorophenyl)-4-oxo-3,4,6,7-tetrahydro[1,4]diazepino[6,7,1-hi]indol-3-yl]-1H-indole-2-carboxamide] | 5.69
34 | c1cc2c(c(NC3=NCCN3)c1)CCCC2 [Tramazoline tosylate] | 37.5
35 | CC(C)=CCC/C(C)=C/CC/C(C)=C/CC/C(C)=C/CC1=C(C)C(=O)c2ccccc2C1=O [Menatetrenone] | 24.9
36 | CC1=C(C)S(=O)(=O)CCS1(=O)=O [Dimethipin] | 86.8
37 | Cc1ccc(C(C)c2ccc(C)c(C)c2)cc1C [1,1-Bis(3,4-dimethylphenyl)ethane] | 70.8
38 | CCOC(=O)CS [Acetic acid,mercapto-,ethylester] | 73.6
